High-throughput results from PubChem BioAssay.
Compounds with a hit are over-represented: about 10% of the library has one in this group of screens.
G9a inh – blocks human histone lysine methyltransferase G9a; Q96KQ7; G9a H3K9 monomethylation, AlphaScreen, 2 h; Potency, µM (series often up to 102 µM), for the others: at the highest dose activity, negative = inhibition, most hits filed as inhibitors; 8.8% of 350,000 active; note: potency is the fitted concentration of half-maximal effect; % is set by controls: 0 for no effect and ±100 for the full control effect; nearly all actives have a fitted effect of over 75% in size
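Quantitative HTS format: methyltransferase activity on a biotin-tagged H3K9 peptide is measured by AlphaScreen, using a rabbit anti-monomethyl-H3K9 antibody with streptavidin donor and anti-IgG acceptor beads. Final levels are 20 nM enzyme, 500 nM peptide, 20 uM SAM; 2 h RT.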
CtBP-E1A inh – inhibitors of CtBP/E1A interaction; 0.49% of 340,000 active; activity change, % (test concentration not listed); AID 651724; AlphaScreen GST-E1A/His-CtBP binding, 1536-well; active compounds read low; in the data active = activity change below about -65%; inconclusive = mostly about -30% to -63%; note: % is set by controls: 0 for no effect and ±100 for the full control effect
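GST-E1A and His-tagged CtBP (125 nM each as 5X stock) were preincubated with pin-transferred compound for 2 h at 37 °C in the dark, then glutathione donor and nickel acceptor beads were added for 1 h before AlphaScreen reading.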
HP1b binding inh – HP1-beta chromodomain-methylated histone interaction inhibition; P83916; AlphaScreen HP1-beta / biotin-H3K9me3 peptide binding; Potency, µM (titrated, usually from 114 µM), inactives show top-dose activity change, negative = inhibition, actives largely listed as inhibitors; 0.56% of 390,000 active; AID 540317; note: potency is the fitted concentration of half-maximal effect; nearly all actives have a fitted effect of over 70% in size
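AlphaScreen: HP1-beta (50 nM) preformed 30 min with biotin-H3(1-18)K9me3 peptide (50 nM) in PBS pH 7.4, 0.01% Tween-20. Compound added for 30 min at RT, then streptavidin donor/nickel chelate acceptor beads (10 ug/mL) for 30 min.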
BAZ2B block – blocks human BAZ2B; Q9UIF8; 4.4% of 360,000 active; AlphaScreen BAZ2B-H3K14Ac peptide displacement; Potency, µM (series often up to 114 µM), for the others: top-dose activity change, negative = inhibition, hits mostly inhibitors; AID 504333; note: potency is the fitted concentration of half-maximal effect; % is set by controls: 0 for no effect and ±100 for the full control effect; nearly all actives have a fitted effect of over 60% in size
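AlphaScreen luminescence quantifies BAZ2B engagement of H3K14Ac peptide; the protein and biotinylated peptide are both at 50 nM final, buffer PBS pH 7.4 with 0.01% Tween-20, all steps at room temperature.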
JMJD2A Tudor – JMJD2A Tudor domain (human) inhibition; 4.4% of 390,000 active; O75164; AlphaScreen JMJD2A-Tudor / H3K4me3 peptide binding; Potency, µM (doses to about 114 µM), inactives show at the highest dose activity change, negative = inhibition, actives largely listed as inhibitors; note: potency is the fitted concentration of half-maximal effect; % is set by controls: 0 for no effect and ±100 for the full control effect; nearly all actives have a fitted effect of over 50% in size
Target sequence (O75164 whole entry, looked up, the tested form may be a part): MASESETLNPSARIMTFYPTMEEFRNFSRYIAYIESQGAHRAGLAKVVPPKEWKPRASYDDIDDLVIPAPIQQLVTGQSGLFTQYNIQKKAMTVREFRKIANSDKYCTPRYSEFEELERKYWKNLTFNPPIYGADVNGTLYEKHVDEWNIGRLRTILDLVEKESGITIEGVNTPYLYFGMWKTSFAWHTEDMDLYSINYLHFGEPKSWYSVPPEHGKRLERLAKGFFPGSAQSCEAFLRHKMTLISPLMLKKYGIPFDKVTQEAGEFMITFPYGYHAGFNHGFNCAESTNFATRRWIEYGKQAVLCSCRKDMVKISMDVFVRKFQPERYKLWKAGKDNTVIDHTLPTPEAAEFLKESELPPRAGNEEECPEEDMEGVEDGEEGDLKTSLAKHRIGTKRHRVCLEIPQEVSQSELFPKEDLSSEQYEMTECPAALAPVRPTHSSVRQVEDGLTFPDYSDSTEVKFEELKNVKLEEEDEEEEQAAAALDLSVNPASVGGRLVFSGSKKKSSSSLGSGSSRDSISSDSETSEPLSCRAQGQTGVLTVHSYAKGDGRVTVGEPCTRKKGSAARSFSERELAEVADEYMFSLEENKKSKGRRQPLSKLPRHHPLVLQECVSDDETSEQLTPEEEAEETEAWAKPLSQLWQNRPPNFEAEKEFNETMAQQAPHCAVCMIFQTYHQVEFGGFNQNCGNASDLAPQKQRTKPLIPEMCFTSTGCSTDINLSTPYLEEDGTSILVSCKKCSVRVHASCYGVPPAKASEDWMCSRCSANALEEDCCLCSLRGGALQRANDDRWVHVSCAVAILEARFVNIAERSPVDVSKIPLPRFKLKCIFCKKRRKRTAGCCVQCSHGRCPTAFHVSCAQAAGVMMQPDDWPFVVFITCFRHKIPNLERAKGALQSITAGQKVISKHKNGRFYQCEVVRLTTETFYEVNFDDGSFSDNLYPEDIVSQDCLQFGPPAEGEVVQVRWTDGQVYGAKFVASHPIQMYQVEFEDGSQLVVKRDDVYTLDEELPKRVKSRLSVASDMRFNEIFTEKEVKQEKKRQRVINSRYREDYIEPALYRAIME
Six1-Eya2 inh – inhibitors of human Six1/Eya2 interaction. Q15475+O00167. AlphaScreen GST-Six1/His-Eya2 binding, biochemical; active compounds read low. activity change, % (test concentration not listed). 0.56% of 360,000 active; in the data active = activity change below about -65%; inconclusive = mostly about -30% to -63%; note: % is set by controls: 0 for no effect and ±100 for the full control effect
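AlphaScreen luminescence read after one hour at 37 °C in darkness. Pin-transferred compounds met GST-Six1 and His-Eya2 protein (5X stock 250 nM/500 nM) plus glutathione donor and Ni-chelate acceptor beads (5X, 50 ug/mL).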
Starred values were filed as active, the others as inactive; u = inconclusive; x = not tested or not shown; ! = not confirmed by another sample; [ ] = another dose, or the depositor's remark. Unless noted, calls come from the whole dose curve; as a rule, active = well fitted inhibition curve with a large enough effect; inconclusive = small, poorly fitted or top-dose-only effect; inactive = no such curve, though single readings can be large or run the other way.

SMILES	G9a inh	CtBP-E1A inh	HP1b binding inh	BAZ2B block	JMJD2A Tudor	Six1-Eya2 inh
CNC(=S)/N=C(/Nc1ccccc1)c1ccccc1	7.94µM*	-6.4	22.6%	u	-18.3%	-2.4
Cc1ccc(CNC(=O)C(=O)NCC(c2cccs2)S(=O)(=O)c2cccs2)cc1 (centres undefined)	6.4%[59 µM]	x	18.6%	-4.1%	-16.9%	x
Cc1sc(NC(=O)c2ccco2)c(CN2CCN(Cc3ccccc3)CC2)c1C	u	-15.5	-12.6%	x	u	-17.6
COc1cccc(CNC(=O)Cn2cc3c(n2)-c2c(oc(C(=O)N4CCCC4)c2C)CC3)c1OC	-32.9%[59 µM]	x	19.3%	-24.4%	-15.8%	x
CC(=O)Nc1ccc(N2CCOCC2)c(Cl)c1	1.3%	1.9	24.3%	-15.8%	-13.4%	1.0
CC(CN1CCCC1)OC(=O)c1ccc(Cl)cc1 (centres undefined)	x	-4.5	24.3%	-5.7%	-14.8%	-1.7
CC1(C(=O)Nc2cccc3c2CCCC3)CCN1C(=O)Cc1ccccc1Cl (centres undefined)	x	5.0	x	x	x	2.8
CCNc1nc(NCC)nc(N(C#N)CCOc2ccccc2)n1	x	1.5	13.3%	-3.1%	-16.8%	7.7
CCC(CC)C(=O)NCCN1CCN(C(=O)C(CC)CC)CC1	5.62µM*	-2.0	27.8%	-2.7%[57.1 µM]	-6.5%	12.0
COc1cc(/C=C2/C(=O)N(c3ccc(C)c(C)c3)N=C2C)cc([N+](=O)[O-])c1O	2.0%[0.501 µM]	13.9	u	39.8µM*	44.7µM*	-3.4
O=C(NCc1cccc(C(F)(F)F)c1)c1csc([C@H]2C[C@H](O)[C@@H](CO)O2)n1	x	1.5	x	x	x	2.3
O=C(NCc1ccccn1)c1cccc(S(=O)(=O)NCc2ccccc2)c1	14.5%	10.8	44.6%	56.2µM*	-13.0%	-15.4
CCN(CC)S(=O)(=O)c1ccc2c(c1)NC(=O)C1CCCN21 (centres undefined)	-6.6%	1.6	29.2%	2.7%	5.1%	-3.5
Cc1cc(Cl)cc(C)c1OCCNCc1ccccc1	7.94µM*	-15.6	u	70.8µM*	0.794µM*	25.4
COc1ccccc1-c1ncn(Cc2cccc(-c3ccccc3)c2)c1-c1ccco1	x	0.8	x	x	x	-28.4
CCOC(=O)C1CCN(C(=O)COC(=O)/C=C/c2cccc(OC)c2OC)CC1	x	x	42.0%	x	5.2%	-0.2
COc1cc2c(C#N)c(N3CCCC3)nc(N)c2c(N)n1	11.2%	-73.2*!	39.2%	15.1%	-30.2%	-22.2
COCCNC(=O)C1(C(F)(F)F)C/C(=C\Cc2ccccc2)CCCO1 (centres undefined)	x	x	48.1%	x	-13.1%	x
COc1ccc(N2CCN(C(=O)c3cc(-c4cccs4)nc4ccccc34)CC2)cc1	22.4µM*	0.0	-31.0%	u	u	u
Cc1cc(C)c2c(N)c(C(=O)c3ccc(Br)cc3)oc2n1	35.5µM*	4.6	62.5%	-5.7%	3.4%	-5.3
Nn1c(SCC(=O)Nc2nccs2)nnc1C1CC1	39.8µM*	-6.1	35.2%	-22.3%	-1.1%	-1.7
C[n+]1cc(-c2ccccc2)n2c1CCCCC2	70.8µM*	10.0	20.1%	44.7µM*	-23.0%	4.6
CCOc1ccccc1-n1c(C)cc(C=O)c1C	24.7%[12.7 µM]	9.1	-1.8%	-31.8%	-31.2%	-23.6
O=[N+]([O-])c1ccc(Cl)c(/C=N/n2c(C3CCCCC3)n[nH]c2=S)c1	u	0.0	2.8%	-2.4%	u	8.9
O=C(C[n+]1cn(C(F)F)c2ccccc21)c1ccc(Br)cc1	-7.1%[59 µM]	1.0	40.3%	50.1µM*	-22.1%	-5.0
